About 83,000 compounds went through this panel and 20% of them were active in at least one assay; those are over-represented in the sample as a whole.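 Cells were grown in 96-well plates and exposed to the test compound at a single concentration for 48 hours; results are reported as percent growth, with values below 10 considered active.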 Unmarked numbers belong to inactive results. The source made the active and inactive calls.
Columns and labels:
Experiment in all cases: NCI-60 one-dose screen, 48 h (100 = growth as untreated, 0 = no growth, -100 = all killed)
Conditions in all cases: 10 µM unless noted
[1] = test system: SK-MEL-2 melanoma
[2] = test system: EKVX NSCLC
[3] = test system: SN12C renal
[4] = test system: UO-31 renal
[5] = test system: TK-10 renal
[6] = test system: ACHN renal
[7] = test system: CAKI-1 renal
[8] = test system: A498 renal
[9] = test system: CCRF-CEM leukemia
[10] = test system: MOLT-4 leukemia
[11] = test system: SR leukemia
[12] = test system: RPMI-8226 leukemia
[13] = test system: OVCAR-8 ovarian
[14] = test system: OVCAR-5 ovarian
[15] = test system: OVCAR-4 ovarian
[16] = test system: SK-OV-3 ovarian
[17] = test system: IGROV1 ovarian
[18] = test system: OVCAR-3 ovarian
[19] = test system: HS 578T breast
[20] = test system: NCI/ADR-RES ovarian

| Compound | growth [1] | growth [2] | growth [3] | growth [4] | growth [5] | growth [6] | growth [7] | growth [8] | growth [9] | growth [10] | growth [11] | growth [12] | growth [13] | growth [14] | growth [15] | growth [16] | growth [17] | growth [18] | growth [19] | growth [20] |
| --- | --- | --- | --- | --- | --- | --- | --- | --- | --- | --- | --- | --- | --- | --- | --- | --- | --- | --- | --- | --- |
| COc1ccc(Cc2nn(CC(=O)N/N=C/c3ccc(F)cc3)c(=O)c3c(C)noc23)cc1 | 70.5% | 29.8% | -0.271% (active) | -48% (active) | -3.12% (active) | -39.4% (active) | 10.2% | -57.5% (active) | 70.4% | 92.6% | 53.2% | 64.7% | 38.6% | 55% | -35.8% (active) | -72.1% (active) | 39.7% | 47% | 23.1% | 38.4% |
| CC(C)c1sc(NC(=O)c2cc(NC(=O)c3cc(NC(=O)c4cscn4)cn3C)cn2C)nc1C(=O)NCCCN(C)C | -79.4% (active) | 27% | 19.1% | 85% | 85.3% | 98.7% | 91% | 113% | 1.16% (active) | 5.49% (active) | -8.69% (active) | 94.5% | 2.77% (active) | 10.5% | 18.7% | -14.5% (active) | 13.3% | 3.57% (active) | 23.3% | 103% |
| C=C1CCC2C3(C)COC(c4ccccc4)OC3CCC2(C)C1CC(Sc1ccccc1)C1=CCOC1=O (stereo not given) | 59.4% | 69.3% | 25.7% | 45.5% | 106% | 65.1% | 78.4% | 140% | -1.92% (active) | -14.3% (active) | 8.04% (active) | 3.18% (active) | 12.9% | 58.5% | 50.4% | 120% | 58% | 44% | 94.1% | -22.7% (active) |
| O=S(=O)(Nc1cccc(-n2cnc3cc(-c4ccc(O)cc4)ccc32)c1)C1CC1 | 51.7% | 46.4% | 34.8% | 21% | 65% | 21.3% | 18.9% | 30.6% | 23.6% | 13.7% | 13.2% | 23.9% | 19.8% | 47.1% | 48.3% | 35.6% | 35.3% | 2.82% (active) | -20.1% (active) | 25.1% |
| CN(C)c1nc(NCCNS(=O)(=O)c2ccc(C(=O)/C=C/c3ccc(C(F)(F)F)cc3)cc2)nc(Nc2ccc(F)cc2)n1 | -7.74% (active) | 13.6% | -99.1% (active) | 25.5% | 26.2% | 1.99% (active) | 4.56% (active) | 49.6% | 10.1% | 0.0408% (active) | -26.2% (active) | 0.159% (active) | -62.1% (active) | -68.9% (active) | 11.6% | 66% | -40.6% (active) | -86.7% (active) | 52.1% | -54.3% (active) |
| CC12CC[C@@H]3[C@]4(C)COC(c5cn[nH]c5-c5ccc(Br)cc5)O[C@@H]4CC[C@@]3(C)[C@@H]1CC(C1=CCOC1=O)O2 (stereo not given in full) | 52.4% | 43.2% | 57.5% | 25.1% | 54.6% | 47% | 43.3% | 97.8% | 51.4% | -0.166% (active) | 40.6% | 24.9% | 62.6% | 81.5% | 36.1% | 73.5% | 50.3% | 56% | 55.6% | 51.9% |
| Cc1cccc(Nc2nc3ccccc3nc2/C=C/c2ccc(F)cc2)c1 | 98.3% | 83.7% | 90.9% | 67.9% | 151% | 89.9% | 79.9% | 112% | 97.1% | 80.9% | 87.2% | 91.8% | 85.1% | 101% | 88.9% | 105% | 75.3% | 108% | 83.8% | 91.1% |
| Cc1cc2nc3c4ccccc4n(CCCN(C)C)c3nc2cc1C | -90.1% (active) | -41.8% (active) | -27.6% (active) | 2.63% (active) | 8.05% (active) | 4.95% (active) | 3.24% (active) | -39.6% (active) | 0.177% (active) | 2.75% (active) | 3.07% (active) | -26.1% (active) | 6.13% (active) | 9.07% (active) | -23.4% (active) | 8.14% (active) | -10.5% (active) | -14.2% (active) | -10.7% (active) | 1.96% (active) |
| CN(C)c1nc(NCCNS(=O)(=O)c2ccc(C3=Nc4c(N)nc(N)nc4NC(c4ccc(C(F)(F)F)cc4)C3)cc2)nc(Nc2ccc(F)cc2)n1 (stereo not given) | -82% (active) | 26.2% | 30.8% | 84.7% | 59.4% | 58.5% | 63.1% | 41.6% | 8.86% (active) | 9.04% (active) | -23.2% (active) | -13.1% (active) | 32.8% | 29.5% | 31.3% | 49.8% | 35.8% | 23% | 27.1% | 92.9% |
| COc1ccc(-c2nc3cc(C)ccc3n2CC(=O)N=Nc2c(O)[nH]c3ccc(OC)cc23)cc1 | -14% (active) | -25.5% (active) | -95.1% (active) | -29.4% (active) | -3.46% (active) | -73.9% (active) | -51.3% (active) | 52.3% | 38.5% | -46.2% (active) | -21.1% (active) | -14.7% (active) | -68.8% (active) | -48.2% (active) | -58.1% (active) | -17.7% (active) | -17.3% (active) | -71.8% (active) | -23.4% (active) | -56.1% (active) |
| COc1c(F)ccc(C(=O)Nc2ccc3nc(NC(=O)C4CCCN(S(=O)(=O)c5cccc(Br)c5)C4)sc3c2)c1F (stereo not given) | 94.9% | 90.9% | 88.4% | 79.3% | 118% | 82.9% | 76.4% | 112% | 89.5% | 49.3% | 55.9% | 51.7% | 104% | 104% | 73.6% | 112% | 86.8% | 106% | 56.6% | 85.3% |
| O=C(N1c2ccccc2Sc2ccccc21)n1ccc2cccnc21 | 73.6% | 79.3% | 81.1% | 55.6% | 90.7% | 88.2% | 53.6% | 109% | 63.2% | 38.3% | 12.1% | 40.4% | 88.1% | 98.5% | 65.6% | 79.9% | 72% | 82% | 70.7% | 57.7% |
| CCCCSc1nc(Nc2ccc(S(N)(=O)=O)cc2)c(C#N)c(-c2ccc(Cl)cc2)n1 | 118% | 34.7% | -20.3% (active) | 14.6% | 77.1% | -66.9% (active) | 55% | 108% | 95% | 52.8% | 19.4% | 52.7% | -2.51% (active) | 51.5% | 2.66% (active) | 30.4% | 37.5% | 54.1% | 64.8% | 16.4% |
| Cn1cc(-c2nnc(N)nc2-c2c[nH]c3ccc(Br)cc23)c2cc(Br)cnc21 | 35.4% | 64.3% | 63% | 42.4% | 37.7% | 61.3% | 33% | 39.4% | 28% | 11.7% | 23.8% | 41.6% | 59.4% | 73.8% | 45.6% | 89.2% | 46.4% | 55.8% | 59.2% | 64.5% |
| COc1c(F)ccc(C(=O)Nc2ccc3nc(NC(=O)C4CCCN(S(=O)(=O)c5ccc(Cl)cc5)C4)sc3c2)c1F (stereo not given) | 88% | 85.1% | 82% | 62.9% | 103% | 86.7% | 68.9% | 96.4% | 85.5% | 38.8% | 44.8% | 53.8% | 97.2% | 97% | 86.2% | 97.2% | 72.9% | 92% | 60.2% | 74% |
